The sample as a whole holds a higher share of hits than the screen did.
AMA1 RON2 block – AMA1-RON2 (P. falciparum) interaction inhibition; AlphaScreen AMA1-biotinylated RON2 peptide binding; Potency, µM (titrated, usually from 58.2 µM), actives largely listed as inhibitors; 0.2% of 360,000 active; AID 720542; note: nearly all actives have a fitted effect of over 45% in size
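AMA1 (3D7) with his tag at 25 nM final met compounds first, then biotinylated RON2 peptide at 25 nM; detection used donor plus acceptor beads, 10 µg/mL apiece, read by AlphaScreen after 30 min at room temperature.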
SARS PLP yeast – inhibitors of SARS-CoV papain-like protease in yeast; S. cerevisiae expressing SARS-CoV PLpro, growth rescue; Potency, µM (doses to about 32.9 µM), hits mostly activators; 0.19% of 330,000 active; calls by dose curve; note: nearly all actives have a fitted effect of over 55% in size
AmpC detergent – AmpC beta-lactamase inhibition with detergent present. P00811. AmpC hydrolysis of nitrocefin, absorbance 480 nm, 0.01% Triton. Potency, µM (doses to about 114 µM), most hits filed as inhibitors. 0.041% of 370,000 active; note: nearly all actives have a fitted effect of over 25% in size
Target sequence (P00811 whole entry, looked up): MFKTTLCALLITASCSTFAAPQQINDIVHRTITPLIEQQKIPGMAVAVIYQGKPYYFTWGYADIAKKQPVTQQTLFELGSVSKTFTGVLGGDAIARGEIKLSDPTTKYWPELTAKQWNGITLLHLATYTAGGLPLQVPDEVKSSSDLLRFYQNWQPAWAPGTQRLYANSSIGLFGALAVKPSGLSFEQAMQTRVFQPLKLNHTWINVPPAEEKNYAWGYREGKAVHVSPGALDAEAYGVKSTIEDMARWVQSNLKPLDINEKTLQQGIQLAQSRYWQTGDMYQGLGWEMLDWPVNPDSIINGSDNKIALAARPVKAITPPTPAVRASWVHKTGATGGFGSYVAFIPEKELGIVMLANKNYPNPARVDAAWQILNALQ
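20 mM phosphate pH 7.0 + 0.01% (detergent screen) or 0.0001% Triton X-100; 5.3 nM AmpC reagent; cpd preinc 15 min RT; nitrocefin (800 uM stock) to start; A480 q20 s × 4 min; Activity was normalised to no-enzyme and no-compound control wells.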
CHX counter – affects cycloheximide protein synthesis inhibition readout, counter-screen. max response, %. 12% of 300,000 active. cell reporter, cycloheximide protein synthesis inhibition counterscreen; in the data active = max response mostly above about 13%, no sharp cut-off; inactive = mostly below about 14%; note: read at 38.3 µM for the half of the compounds with a filed dose
AmpC no deterg – blocks E. coli AmpC beta-lactamase in detergent-free assay. P00811. AmpC nitrocefin hydrolysis, absorbance 480 nm, 0.0001% Triton. Potency, µM (titrated, usually from 57.1 µM), most hits filed as inhibitors. 0.52% of 330,000 active. AID 485341; note: nearly all actives have a fitted effect of over 20% in size
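20 mM phosphate pH 7.0 + 0.01% (detergent screen) or 0.0001% Triton X-100; 5.3 nM AmpC reagent; cpd preinc 15 min RT; nitrocefin (800 uM stock) to start; A480 q20 s × 4 min; Activity was normalised to no-enzyme and no-compound control wells.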
Shiga inhibitor – Shiga toxin inhibition; Vero cells, Shiga toxin protein synthesis inhibition reporter; inhibition, % at 38.7 µM; 9.2% of 290,000 active; AID 2315; in the data active = inhibition mostly above about 28%, no sharp cut-off; inactive = mostly below about 43%
Numbers stand for hits; 0 = inactive; ? = inconclusive; - = not tested or not shown; + = active, no number; [ ] = dose if it differs, or a comment. Unless noted, calls come from the whole dose curve; as a rule, active = well fitted curve in the direction sought with a large enough effect; inconclusive = small, poorly fitted or top-dose-only effect, or another doubt; inactive = no such curve, though single readings can be large; an effect the other way counts as inactive or inconclusive.

SMILES | AMA1 RON2 block | SARS PLP yeast | AmpC detergent | CHX counter | AmpC no deterg | Shiga inhibitor
C/C(CC(=O)Nc1ccc(Cl)c(C(F)(F)F)c1)=N\NC(=O)c1cccc(O)c1 | 0 | 0 | 0 | 44.1 | 0 | 67.8
COc1ccc(C(=O)NNC(=O)c2cccc(F)c2)cc1 | 0 | 0 | 0 | 25.7 | 0 | 68.4
Cc1ccc(OCc2ccc(C(=O)Nc3nccs3)o2)cc1 | 0 | 0 | ? | 0 | 0 | 0
O=C(COC(=O)c1cccs1)NCC1CCCCC1 | 0 | 0 | 0 | 20 | 0 | 0
NS(=O)(=O)c1ccc(NC(=O)/C=C/c2cn(-c3ccccc3)nc2-c2cccc(Cl)c2)cc1 | 0 | 0 | 0 | 0 | 2.5µM | 0
Cn1nnc2cc(NC(=O)NCc3ccc4c(c3)OCO4)ccc21 | ? | 0 | 0 | 0 | 0 | 0
O=C(Nc1ccc(CN2CCOCC2)cc1)c1cccc(F)c1 | 0 | 0 | 0 | 52 | 0 | 81
O=C1NC2(CCCCC2)C(=O)N1c1ccc(Cl)cc1 | 0 | 0 | 0 | 0 | 0 | 0
COc1ccc(CSC(=N)N)cc1[N+](=O)[O-] | 0 | 0 | 0 | 0 | 0 | 0
CCn1c(COc2ccc3c(c2)CCCC3)nnc1SCC(=O)Nc1ccc(C(=O)OC)cc1 | 0[2.32 µM] | 0 | 0 | 0 | 0 | 0
Oc1cccc(/C=N/Nc2cccc3cccnc23)c1 | 0 | 0 | 0 | 44.3 | 0 | 123.3
O=C1NC(=S)SC1=Cc1ccccc1Br | 0 | - | - | - | - | -
CC(O)c1nc2ccccc2n1CC(=O)Nc1ccc2c(c1)OCCO2 (configuration not stated) | 0 | 0 | 0 | 26.5 | 0 | 0
O=c1cc(N2CCOCC2)cnn1-c1ccccc1 | 0 | 0 | 0 | 39.8 | 0 | 72.6
O=C1/C(=C/c2cccs2)SC(=S)N1CCCC(=O)N(CCO)c1ccccc1 | 0 | 0 | 0 | 0 | 0 | 0
CC(=O)Nc1ccc(NC(=O)CN(c2ccc(C34CC5CC(CC(C5)C3)C4)cc2)S(C)(=O)=O)cc1 | 0 | 0 | 0 | 0 | 0 | 0
O/N=C/c1ccc2ccccc2n1 | 0 | 0 | 0 | 50 | 0 | 106
CC1CN/C(=C\C(=O)c2ccc(Cl)cc2)C(=O)N1 (configuration not stated) | 0 | 0 | 0 | 25 | 0 | 0
Cc1sc2ncnc(N/N=C/c3cccc(O)c3)c2c1C | 0 | 0 | 0 | 42 | 0 | 29
c1ccc(CCNc2nnnn2-c2ccccc2)cc1 | 0 | 0 | ? | 24 | 0 | 0
Cc1occc1-c1nnc(SCC(=O)Nc2nccs2)n1Cc1ccco1 | 0 | 0 | 0 | 0 | 0 | 0
COc1ccccc1CCNCc1ccc(OC)c(OCc2ccccc2)c1 | 0 | 0 | 0 | 0 | 0 | 0
O=C(NCCNc1ccc([N+](=O)[O-])cc1)c1ccccc1F | 0 | 0 | 0 | 0 | 0 | 0
COc1ccc(Nc2ncnc3sc(C)cc23)c(OC)c1 | 0 | 0 | 0 | 23.3 | 0 | 48.1
Oc1ccc(C2=NN(c3ccccc3)C(c3ccc(F)cc3)C2)cc1 (configuration not stated) | 0 | 0 | 0 | 0 | 0 | 0
SMILES | AMA1 RON2 block | SARS PLP yeast | AmpC detergent | CHX counter | AmpC no deterg | Shiga inhibitor
Cc1nnc(NC(=O)CCS(=O)(=O)c2ccccc2)s1 | 0 | 0 | ? | 0 | 0 | 0
Cc1ccc(C(=O)Nc2ccccc2N2CCCCC2)cc1[N+](=O)[O-] | 0 | 0 | 0 | 0 | 0 | 0
CC(=O)NNc1nc(-c2ccc(C)cc2)cs1 | 0 | 0 | 0 | 23 | 0 | 71
CCN1CCN(Cc2cc3c(cc2[N+](=O)[O-])OCO3)CC1 | 0 | 0 | 0 | 0 | 0 | 0
COc1ccc(C(=O)Nc2cccc(OC)c2)cc1 | 0 | 0 | 0 | 57.7 | 0 | 91.3
O=C(OCC(=O)N1CCCC1)c1cccs1 | 0 | 0 | 0 | 42 | 0 | 72
CNc1nc(-c2ccc(Cl)cc2)cs1 | 0 | 0 | 0 | 27 | 0 | 76
O=C(CCOc1ccccc1)Nc1nnc(-c2ccc3c(c2)OCCO3)o1 | 0 | 0 | 0 | 21 | 0 | 0
C/C(=N\NC(=O)c1cc(C(C)C)[nH]n1)c1ccncc1 | 0 | 0 | ? | 0 | 0 | 48.9
Cn1ccc2c(-c3cccc4ccccc34)cc3c(c21)C1CCC3C1 (configuration not stated) | 0 | - | - | - | - | -
CN(C)C(=O)c1ccc(-n2nc(C(F)(F)F)c3c2CCCC3)cc1 | 0 | 0 | ? | 0 | 0 | 0
O=C(Nc1nc(-c2cc(Cl)sc2Cl)cs1)c1ccc(Br)s1 | 0 | 0 | ? | 0 | 0 | 0
CC(C)(C)c1ccc(OCCCNCc2ccccc2)cc1 | 0 | 0 | 0 | 0 | 0 | 0
O=c1cc(-c2ccccc2Cl)oc2c([N+](=O)[O-])ccc(O)c12 | - | - | - | 0 | - | 0
Cc1cc(C(=O)CSc2nnc(-c3cccs3)o2)c(C)n1-c1ccccc1 | 0 | 0 | 0 | 12.1 | 0 | 77.1
CC1C/C(=C/c2ccccn2)C(=O)/C(=C/c2ccccn2)C1 (configuration not stated) | 0 | 0 | 0 | 0 | 0 | 0
O=C(Nc1ccccc1)c1cc(-n2cnnc2)ccc1Cl | 0 | 10µM | 0 | 0 | 0 | 0
Cn1nnc2cc(C(=O)Nc3ccccc3)ccc21 | 0 | 0 | 0 | 16 | 0 | 0
COc1cccc(NC(=O)c2ccccc2)c1 | 0 | 0 | 0 | - | 0 | -
O=C(N/N=C/c1ccc(O)cc1)c1[nH]c2ccc(Br)cc2c1-c1ccccc1 | 0 | 0 | 0 | 0 | 0 | 0
COc1ccc(/C=N/NC(=O)c2ccoc2C)cc1COc1ccc(Cl)cc1 | 0 | - | 0 | 33 | - | 91
O=[N+]([O-])c1ccc(CSC2=NCCS2)cc1 | 0 | 0 | 0 | 27 | 0 | -
Cc1ccc(SCn2nnc3ccccc3c2=O)c(C)c1 | 0 | 0 | 0 | 50.6 | 0 | 117.8
O=C(Nc1ccccc1)c1cc2ccccc2o1 | 0 | 0 | ? | 0 | 0 | 45.2
COc1ccc(-c2cc(C(=O)N3CCN(c4ncccn4)CC3)c3ccccc3n2)cc1OC | 0 | 0 | 0 | - | 0 | -
SMILES | AMA1 RON2 block | SARS PLP yeast | AmpC detergent | CHX counter | AmpC no deterg | Shiga inhibitor
Cc1cc(C)cc(NC(=O)CSc2ccc(-c3cccs3)nn2)c1 | 0 | 0 | 0 | 0 | 0 | 0
CCOc1ccc(NC(=O)CN(C)C(=O)CC2OC(=O)c3ccccc32)cc1OCC (configuration not stated) | 0 | 0 | 0 | - | 0 | -
Cc1cc(C)n2nc(N)c(N=Nc3cccc(Cl)c3)c2n1 | 0 | 0 | 0 | 0 | 0 | 0
O=C(Nc1ccc(Br)cc1)c1ccc2ncsc2c1 | 0 | 0 | 0 | 49.6 | 0 | 88.6
Cc1ccc(-n2ncc3c(N4CCN(CCO)CC4)ncnc32)cc1Cl | - | - | 0 | - | - | -
Cc1ccc(S(=O)(=O)/N=C(/c2ccccc2)N2CCOCC2)cc1 | 0 | 0 | 0 | 0 | 0 | 0
CCc1nnc(NC(=O)C2CCN(c3ncnc4sc(C)c(C)c34)CC2)s1 | 0 | 0 | 0 | - | 0 | -
O=C(NC(=S)Nc1ccc2oc(-c3ccncc3)nc2c1)c1ccccc1F | 0 | 0 | 0 | 0 | 0 | 0
CC(=O)NCCN=C(C)c1sc2ccccc2c1O | 0 | 0 | 0 | 24 | 0 | +
CCCn1c(=O)n(C)c(=O)c2c(SCC(=O)NCc3ccco3)nc(C3CC3)nc21 | 0 | 0 | 0 | 0 | 0 | 0
COc1ccc(C(=O)OCC(=O)Nc2ccc(OC)c(S(=O)(=O)N3CCCCC3)c2)cc1[N+](=O)[O-] | 0 | 0 | ? | - | 0 | -

From PubChem
